# In the library only some 0.89% were active in any assay of this set; here they are far more common.
# CIT2 TOR yeast = yeast TOR pathway CIT2-GFP modulation; S. cerevisiae CIT2-GFP strain, flow cytometry, 3 h; 100 means same as DMSO wells; GFP response vs DMSO, % at 10 µM; 320,000 tested, 0.065% active;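 active means GFP response relative to DMSO above a set limit, near the screen mean plus 3 SD, cut at about 150% in these data; inconclusive means Fewer than 70 cells measured for a yeast strain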;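 further: ratio of well median GFP fluorescence to mean of DMSO wells on the plate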
# RPL19A TOR yeast = modulators of TOR pathway RPL19A-GFP in S. cerevisiae | percent response vs DMSO, % at 10 µM | S. cerevisiae RPL19A-GFP strain, flow cytometry, 3 h; hits give low values | 330,000 tested, 0.3% active | AID 2025;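 active means percent response vs DMSO below 50%; inconclusive means fewer than 70 events counted for the yeast strain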;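 further: median channel GFP fluorescence of the barcoded RPL19A-GFP strain; ratio of sample median GFP to plate DMSO average so 100% = DMSO; lower means less RPL19A-GFP as with rapamycin TOR inhibition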
# AGP1 TOR yeast = alters AGP1-GFP fluorescence in TOR pathway yeast screen; 320,000 tested, 0.02% active; S. cerevisiae AGP1-GFP multiplex flow cytometry, 3 h; GFP as percent of DMSO wells; GFP response vs DMSO, % at 10 µM; AID 2066;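 active means GFP response relative to DMSO above a set limit, near screen average plus 3 SD, cut at about 150% in these data; inconclusive means fewer than 70 cells counted for the yeast strain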;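 further: median GFP channel fluorescence of the gated AGP1 strain per well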
# LAP4 TOR yeast = alters LAP4-GFP fluorescence in TOR pathway yeast screen; AID 2023; 320,000 tested, 0.34% active; S. cerevisiae LAP4-GFP multiplex, flow cytometry GFP, 3 h; median GFP as percent of DMSO wells; GFP response vs DMSO, % at 10 µM;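 active means GFP response vs DMSO above a set limit, about the screen mean plus 3 SD, cut at about 150% in these data; inconclusive means under 70 cell events counted for the yeast strain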
# MEP2-GFP yeast = yeast TOR pathway MEP2-GFP modulation | S. cerevisiae MEP2-GFP strain, flow cytometry GFP, 3 h; 100% = DMSO control level | GFP response vs DMSO, % at 10 µM | 330,000 tested, 0.51% active;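 active means GFP response versus DMSO above a set limit, roughly screen mean plus 3 SD, cut at about 180% in these data; inconclusive means fewer than 70 cells counted for a yeast strain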;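 further: median GFP fluorescence of the barcode-gated MEP2-GFP cells per well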
# * hit, by the source's call; u = inconclusive; x = no result given; ! = a repeat was not active; [ ] = another dose, or the depositor's remark.
SMILES,CIT2 TOR yeast,RPL19A TOR yeast,AGP1 TOR yeast,LAP4 TOR yeast,MEP2-GFP yeast
Cc1cc2cc(CN(Cc3ccc4c(c3)OCO4)C(=O)c3cnccn3)c3nnnn3c2cc1C,102.2,104.1,103.4,106.3,100.2
O=C(N/N=C/c1ccccn1)c1sc2ccccc2c1Cl,94.3,94.7,99.8,229.2*,104.8
O=C(c1cccc(S(=O)(=O)N2CCCc3ccccc32)c1)N1CCN(c2ccccc2)CC1,91.0,97.0,96.7,114.4,105.1
COc1ccc(C2=NOC(C(=O)NC(C)(C)C)C2)cc1 (stereo not given),u,44.0*[may fluoresce violet],x,94.5,144.9
CC(=O)NCCn1c(SCC(=O)NCCC2=CCCCC2)nc2ccccc2c1=O,u,34.7*[may fluoresce violet],21.7,90.5,232.1*[may fluoresce violet]
CCOCCN1CCN(C2c3ccccc3CSc3ccccc32)CC1 (stereo not given),u,64.2,u,105.0,257.0*[may fluoresce violet]
CC(=O)Nc1ccc(S(=O)(=O)Nc2ccc3[nH]c(=O)[nH]c3c2)cc1,u,43.8*[may fluoresce violet],21.5,106.6,653.3*[may fluoresce violet]
CC(C)[C@H](NC(=O)c1ccco1)C(=O)OCC(=O)Nc1ccc(Cl)c(S(=O)(=O)N(C)C)c1,u,21.5*[may fluoresce violet],u,59.3,178.0*[may fluoresce violet]
Cc1cccc(C(CC(=O)O)n2cccc2)c1 (stereo not given),u,54.7,u,121.4,400.5*[may fluoresce violet]
Cn1c(=O)c2[nH]c(-c3ccccc3O)nc2n(C)c1=O,105.3,88.1,104.5,104.8,112.9
Cc1ccccc1NC(=O)c1ccc(F)c(S(=O)(=O)N2CCCCC2)c1,96.1,96.7,94.4,92.6,92.3
O=[N+]([O-])c1ccc(SCCc2ccncc2)cc1,99.9,98.5,103.1,156.4*!,97.9
Cc1ccc(CCN2CC(C(=O)NCCCN(C)Cc3ccccc3)CC2=O)cc1 (stereo not given),100.1,96.8,99.0,85.8,188.2*
Cc1cnc(C(=O)OCC(=O)N(C)CC(=O)Nc2ccccc2Cl)cn1,95.6,98.1,101.7,102.1,93.2
CSCc1ccc(C(=O)N2CCC(CCC(=O)N(C)Cc3ccccc3)CC2)o1,98.8,101.5,100.7,95.9,95.0
CC(=O)c1cc(NC(=O)c2ccc(C)cc2)c(=O)oc1C,73.9,78.6,x,166.0*,85.6
Cc1ccc(CN2CCSc3sccc3C2=O)cc1,46.2,93.3,90.6,201.8*,85.3
Cc1ccc(/C=N/NC(=O)CNC(=O)COc2ccc(Cl)cc2)o1,93.1,100.5,99.9,99.7,96.3
CCOC(=O)c1cc2ccc3ccccc3c2oc1=O,102.9,100.5,81.4,87.7,102.8
CC(=O)NCC(=O)N(c1ccccc1)C1(C(=O)NC2CCCCC2)CCCCC1,101.8,99.5,99.8,94.3,102.6
CC(Oc1cccc(F)c1)C(=O)/C=C\N(C)C (stereo not given),108.1,101.9,100.7,91.3,99.3
Brc1ccc2c(c1)OCCOCCOc1cc(Br)ccc1OCCOCCOCCO2,90.4,77.3,105.2,219.2*,111.0
Cc1cc(=O)oc2cc(NC(=O)CCOc3ccccc3)ccc12,u,38.3*[may fluoresce violet],u,61.2,254.6*[may fluoresce violet]
CC(=O)N1CCC(=NNC(=O)c2cc3ccccc3cc2O)CC1,u,41.6*[may fluoresce violet],16.5,83.3,117.2
N#CCOc1ccccc1/C=C/c1nc2ccccc2c(=O)[nH]1,u,24.4*[may fluoresce violet],u,60.9,243.0*[may fluoresce violet]
SMILES,CIT2 TOR yeast,RPL19A TOR yeast,AGP1 TOR yeast,LAP4 TOR yeast,MEP2-GFP yeast
CS(=O)(=O)N(CCc1ccccc1)CC(=O)N1CCCC1,u,42.8*[may fluoresce violet],u,u,u
NS(=O)(=O)c1ccc(CCNC(=O)CCCCCNc2nc(=S)[nH]c3ccccc23)cc1,98.2,101.2,100.5,101.2,97.4
CC1(C)CNC(=O)CC(C)(C)N1,u,91.4,12.6,89.2,186.4*[may fluoresce violet]
Cc1cc(C)nc(N2CCC(C(=O)NCCc3ccc(Cl)cc3)CC2)n1,102.3,100.3,98.4,107.4,98.2
CCN(CC)c1ccc(C=C2C(=O)OC(c3ccccc3)OC2=O)cc1 (stereo not given),89.4,92.8,104.1,101.4,97.9
O=C(NCc1ccco1)C(c1ccccc1)N(CC1CCCO1)C(=O)Cn1nnc2ccccc21 (stereo not given),97.5,100.6,100.6,108.3,100.8
Cc1[nH][nH]c(=O)c1C(c1ccc(-c2ccc(F)cc2)o1)c1c(C)[nH][nH]c1=O,97.7,107.3,97.7,100.1,106.5
O=C(Cc1ccc(Cl)cc1)Nc1ccc(Br)cn1,83.0,70.8,26.1,111.4,187.2*

# Compound activity from PubChem.
